# Measured values from PubChem BioAssay AID1839 (Johns Hopkins Ion Channel Center, 2009).
# Screen size: about 2,400 compounds; about 220 (9.2%) were called active. Many of the other results were omitted from the sample, so actives are more common in it than they were. Values without a mark were called inactive.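 Rule for the calls: active = signal change above the mean of dofetilide-free buffer controls plus 3 SD, so a positive margin; inactive = the rest.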
# Experiment: nonspecific flux effects in parental CHO-K1, confirmation, counter-screen for hERG block protection project, cell-based, CHO-K1 parental line, FluxOR thallium flux (AID 1839);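 note: compounds applied alone with no dofetilide to cells lacking hERG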
# Details: CHO-K1 parental cells, FluxOR thallium flux fluorescence; at 10 µM
row,Structure (SMILES),"signal change vs control minus 3*SD hit threshold (margin above threshold, higher = more increase)"
1,O=C1NCC(=O)N2C(c3ccccc3)c3[nH]c4ccccc4c3C[C@@H]12 (some centres undefined),-28.2%
2,COc1ccc(-c2ccc(/C=N/NC(=O)c3cccnc3)o2)c([N+](=O)[O-])c1,-34.4%
3,Cc1ccnc(SCCn2c(N3CC(C)OC(C)C3)nc3c2c(=O)n(C)c(=O)n3C)n1 (centres undefined),-31.9%
4,O=C(NC(=S)N(CCCCO)C1CCCCC1)c1sc2ccccc2c1Cl,-27.6%
5,CCCOc1ccc(C(=O)NNC(=S)NC(=O)c2ccccc2)cc1,-44.9%
6,COCC(=O)NC1CC2CCC(C1)N2C(=S)Nc1ccccc1C(=O)OC (centres undefined),-14.6%
7,C/C(O)=C/c1nc2ccccc2[nH]c1=O,-30.7%
8,CCOC(=O)c1cccc(C(=O)Nc2nc3ccc(OC)cc3s2)n1,-31.4%
9,CC(Nc1ccc(F)cc1)=[N+](C)CCNS(=O)(=O)c1ccc(Cl)cc1,-34.8%
10,N#Cc1cccc(N=c2ssnc2Cl)c1,-30.2%
11,CC(NC(=O)c1ccncc1)C(C)(C)C (centres undefined),-25.4%
12,COc1ccc(CCNC(=O)CSc2ccc3nnc(CCNC(=O)c4ccccc4)n3n2)cc1OC,-23.3%
13,O=C(NC(=S)N1CCc2ccccc21)c1ccccc1Cl,9% (active)
14,COc1ccc(NC(=O)C(=O)NNC(=O)COc2ccc(OC)cc2)cc1,-38%
15,CCCN(Cc1ccccc1)C(=S)NC(=O)c1ccccc1[N+](=O)[O-],24.3% (active)
16,O=C(NC(=S)NNC(=O)c1cccs1)c1ccc(Br)o1,-45.9%
17,O=c1cc(-c2ccccc2)nc2c(-c3ccccc3)c(C(F)(F)F)[nH]n12,8.1% (active)

row,Structure (SMILES),"signal change vs control minus 3*SD hit threshold (margin above threshold, higher = more increase)"
1,S=c1[nH]cnc2scc(-c3ccc(Br)cc3)c12,-22%
2,Cc1cc(-c2csc3nc[nH]c(=S)c23)cc(C)c1C,-3.4%
3,COC(=O)c1c(NS(=O)(=O)c2ccc3ccccc3c2)sc2c1CCCC2,-22.4%
4,CC(C)n1c(=S)[nH]c2scc(-c3cccs3)c2c1=O,28.9% (active)
5,Cc1ccc(NC(=S)NC(=O)c2ccc(-c3ccccc3)cc2)cc1,-23.5%
6,C=C(C)CNC(=S)NN=C1c2ccccc2-c2ccccc21,-25%
7,Cc1ccccc1NC1=C/C(=N\S(=O)(=O)c2ccc(C(=O)O)cc2)c2ccccc2C1=O,-22%
8,COc1ccc(C(=O)CC(=O)C(=O)Nc2ccc(C)c(Cl)c2)cc1,-23%
9,CCOC(=O)C1=C(c2ccccc2)NC(=O)NC1c1ccc(O)c(Cl)c1 (centres undefined),-23.2%
10,CC(C)C(=O)Nc1ccc(NC(=O)CCc2ccccc2)cn1,-33.7%
11,Oc1ccc(Cl)cc1C1=NNC(c2cccs2)C1 (centres undefined),-19.1%
12,CN(c1ccccc1)S(=O)(=O)c1ccc(Cl)c(C(=O)Nc2nn[nH]n2)c1,-24.2%
13,O=C(O)CCSc1ncnc2sc(-c3ccccc3)cc12,-4.3%
14,COC(=O)c1c(NC(=O)CN2CCOCC2)sc2c1CCC(C)C2 (centres undefined),-31.2%
15,CCc1ccc(NC(=O)C(=O)NNC(=O)c2cccc(OC)c2)cc1,41.3% (active)
16,COc1ccc(C(=O)NNC(=O)C(=O)Nc2cccc3ccccc23)cc1,12.2% (active)
17,O=C(NC(=S)N1CCc2ccccc21)c1ccccc1Br,48.4% (active)
